HEK293 cAMP ctrl – raises cAMP in parental HEK293 cells, TSHR agonist counter-screen. parental HEK293 CNG cAMP sensor, membrane potential fluorescence. Potency, µM (highest dose often 57.1 µM), actives largely listed as activators. 73,000 tested, 2.5% active. AID 938; further: nearly all actives have a fitted effect of over 55% in size
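Parental HEK 293 cells stably expressing a cAMP-gated CNG channel were loaded with membrane potential dye containing 100 uM RO 20-1724 for 60 min. Compound added for 30 min; depolarization read as fluorescence intensity at 590 nm.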
HBB splicing – alters splicing of the hemoglobin beta chain; AID 925; Potency, µM (highest dose often 46.1 µM), hits mostly activators; 65,000 tested, 0.06% active; HBB splicing reporter cell assay, activation; EGFP reporter with mutant IVS2-654 intron; response scale: normalised to 500 nM splice-correcting PNA
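Compounds were applied for 2 days to HeLa EGFP-654 cells, 500/well in Optimem with 2% FCS. The reporter's EGFP is disrupted by mis-splicing of beta-globin intron IVS2-654. Readout: summed well GFP fluorescence from 488 nm laser scanning; reference was 500 nM antisense […] 654 PNA.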
ERK AVP inh – vasopressin-driven ERK pathway inhibition. HEK293-V1b, vasopressin-stimulated pERK AlphaScreen. Potency, µM (series often up to 57.5 µM), hits mostly inhibitors. 72,000 tested, 0.99% active. AID 995; further: nearly all actives have a fitted effect of over 55% in size
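qHTS, compounds titrated on V1b-expressing HEK293 cells. Preincubation 30 min at 37C, vasopressin 25 nM for 5 min, lysis 10 min, bead incubation 5 hr at room temperature.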
GFP derepression – derepresses silenced GFP locus in mouse C127i cells | AID 597 | Potency, µM (titrated, usually from 46.1 µM) | mouse C127i GFP locus derepression, cytometry, 30 h | 68,000 tested, 0.09% active
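Murine C127i mammary cells carrying a silenced, stably integrated CMV-driven GFP reporter were treated with compound for 30 hours at 37 C. After PBS washes, GFP-positive cells were counted by laser-scanning microplate cytometry.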
TSHR ag – agonists of human thyroid stimulating hormone receptor; P16473; HEK293-CNG-TSHR cells (CNG channel as cAMP sensor), membrane potential dye, cAMP; Potency, µM (titrated, usually from 57.1 µM), most hits filed as activators; 73,000 tested, 0.48% active; active means well fitted activation curve with a large enough effect in the main read-out, with a control signal flat, not every such curve was filed as active; inconclusive means small, poorly fitted or top-dose-only effect, or a change in a side signal; inactive means no such curve, though single readings can be large or run the other way; reference of the percent scale not stated here;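 further: the control signal comes from parental cells without the receptor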
Target sequence (P16473 whole entry, looked up): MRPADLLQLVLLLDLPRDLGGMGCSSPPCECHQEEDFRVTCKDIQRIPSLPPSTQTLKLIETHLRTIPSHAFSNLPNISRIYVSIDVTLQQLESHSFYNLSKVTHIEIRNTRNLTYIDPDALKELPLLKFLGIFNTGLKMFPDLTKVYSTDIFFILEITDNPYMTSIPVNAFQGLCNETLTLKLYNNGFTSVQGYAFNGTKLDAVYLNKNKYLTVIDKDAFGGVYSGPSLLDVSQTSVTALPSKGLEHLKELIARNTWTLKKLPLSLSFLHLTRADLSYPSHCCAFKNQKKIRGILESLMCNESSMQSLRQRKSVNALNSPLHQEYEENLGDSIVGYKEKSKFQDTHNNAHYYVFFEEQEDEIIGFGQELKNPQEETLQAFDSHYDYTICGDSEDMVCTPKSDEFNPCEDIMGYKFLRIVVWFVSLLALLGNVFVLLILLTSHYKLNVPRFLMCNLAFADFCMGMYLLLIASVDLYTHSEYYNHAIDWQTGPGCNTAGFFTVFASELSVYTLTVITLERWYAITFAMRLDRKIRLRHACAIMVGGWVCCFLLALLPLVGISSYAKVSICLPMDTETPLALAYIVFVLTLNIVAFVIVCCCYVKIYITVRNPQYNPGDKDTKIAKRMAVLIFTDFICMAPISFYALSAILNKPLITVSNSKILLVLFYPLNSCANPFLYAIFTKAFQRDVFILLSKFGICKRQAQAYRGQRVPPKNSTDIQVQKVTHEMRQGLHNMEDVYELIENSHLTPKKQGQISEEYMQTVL
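HEK 293 cells stably expressing TSHR and a modified CNG channel, with CNG-only parental cells as counterscreen, were preloaded 60 min at room temperature with membrane potential dye containing 100 uM RO 20-1724. Compound exposure was 30 min, and depolarization was read as fluorescence at 590 nm.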
UbGFP stabilizer – proteasome inhibitors stabilizing ubiquitin-GFP reporter; Potency, µM (series often up to 45.9 µM), hits mostly activators; 67,000 tested, under 10 active; Ubiquitin-GFP reporter cells, proteasome inhibition, GFP fluorescence; response scale: untreated = 0%, 10 µM MG-132 = 100%; active means well fitted activation curve with a large enough effect, not every such curve was filed as active; inconclusive means small, poorly fitted or top-dose-only effect, or another doubt; inactive means no such curve, though single readings can be large or run the other way
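U2OS cells stably expressing ubiquitin(G76V)-GFP, seeded overnight in 0.5% FBS medium, were exposed to compounds (qHTS, 46 uM to 2.9 nM) for 4 hr at 37 °C. GFP-positive cells were counted by laser cytometry (488 ex/515 em), normalized between basal and 10 uM MG-132.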
Hits are given with their value; - = inactive; ? = inconclusive; . = not tested or not shown; [ ] = another dose, or the depositor's remark. Shown are actives, neighbours in structure and some others; about 3.8% of the full set was active somewhere. Unless noted, the call rests on the fitted dose curve; in most records, active means well fitted curve in the direction sought with a large enough effect; inconclusive means small, poorly fitted or top-dose-only effect, or another doubt; inactive means no such curve, though single readings can be large; an effect the other way counts as inactive or inconclusive.

SMILES | HEK293 cAMP ctrl | HBB splicing | ERK AVP inh | GFP derepression | TSHR ag | UbGFP stabilizer
COC(=O)C1=C(C)NC(C)=C(C(=O)OC)C1c1ccc(N(C)C)cc1 | - | - | - | - | 20µM | -
CCCCc1c(C)nn(-c2nnc3c4ccccc4n(CC)c3n2)c1C | - | - | 20µM | - | . | -
O=C1CC(c2cccs2)Cc2nc(NCC3CCCO3)ncc21 (stereo not given) | - | -[1.84 µM] | 20µM | - | - | -
COC(=O)C/C=C\[C@H](C)[C@H](CO)NS(=O)(=O)c1ccc(C)cc1 | -[11.4 µM] | -[9.22 µM] | -[11.5 µM] | . | -[11.4 µM] | .
Cc1cnc(CNc2ncncc2-c2c(C)noc2C)cn1 | - | - | - | -[9.22 µM] | - | -
COc1cc2ncnc(Nc3cccc(Cl)c3)c2cc1OC | - | - | 20µM | - | - | -
Cc1nc2cnc(Oc3ccccc3)nc2n(C2CC2)c1=O | ? | - | - | -[9.22 µM] | ? | -
COc1ccc(C(C(=O)NC2CCCC2)N(C(=O)c2ccco2)c2ccc3c(c2)OCO3)cc1OC (stereo not given) | - | - | - | - | 10µM | -
Cc1cc(NC(=O)c2cc(-c3cccnc3)nc3c(C)c(C)ccc23)no1 | 25µM | - | - | - | ? | -
CC(C)=C1C2C=CC1C1C(=O)N(c3ccc4c(c3)OCO4)C(=O)C21 (stereo not given) | -[11.4 µM] | -[0.0738 µM] | - | - | 2.5µM | -[9.17 µM]
CCn1c2ccccc2c2nc3ccccc3nc21 | ? | - | - | - | ? | -
Cc1cccc(CNc2ncnc3[nH]ncc23)c1 | -[11.4 µM] | -[9.22 µM] | -[11.5 µM] | -[9.22 µM] | -[11.4 µM] | -[9.17 µM]
COc1ccc2[nH]c(C(=O)c3ccccc3)cc2c1 | 7.94µM | . | - | - | ? | -
COc1ccc(S(=O)(=O)NCCC(=O)NC2CCCCCCC2)cc1 | - | - | - | - | - | -
O=C(Nc1nc(-c2ccc(S(=O)(=O)N3CCCC3)cc2)cs1)c1cccs1 | ? | - | 15.8µM | - | ? | -
Cc1nc2ccccc2c(=O)n1/N=C/c1c(O)ccc2oc3c(c12)CCCC3 | 16µM | - | - | - | ? | -
CC(=O)NC(N1CCCCC1)C(F)(F)C(F)(F)C(F)(F)C(F)F (stereo not given) | - | -[9.22 µM] | - | - | - | -
CCOc1ccccc1C(=O)Nc1cc(Cl)ccc1O | - | - | 10µM | - | ? | -
COc1ccc(C(C)=O)cc1COC(=O)c1cccc(N(C)C)c1 | ? | - | - | - | ? | -
COc1cccc(C(c2nnnn2CCc2ccccc2)N2CCN(c3ccccc3)CC2)c1OC (stereo not given) | 7.9µM | . | - | - | ? | -
COC(=O)c1ccc(C(NC(=O)OCc2ccccc2)/C(F)=C/[C@@H](C)C(=O)NCc2ccc(OC)c(OC)c2)cc1 (stereo not given in full) | - | - | - | . | - | .
C/C(N)=C(/C#N)C(=O)CSc1nnc(Nc2c(C)cccc2C)s1 | - | - | - | - | - | -
NC(=O)CSc1cn(CCNC(=O)c2cccs2)c2ccccc12 | - | - | . | . | 32µM | -
COc1ccc(/C=C/C(=O)c2ccc(O)cc2O)cc1OC | . | . | 16µM | . | . | .
N#C/C(=C(/N)Sc1ccc(N)cc1)c1ccccc1C(F)(F)F | - | - | 0.32µM | . | - | .
SMILES | HEK293 cAMP ctrl | HBB splicing | ERK AVP inh | GFP derepression | TSHR ag | UbGFP stabilizer
CC(C)C[C@@H](CC(=O)N[C@@H](CCCN)CC(=O)N[C@@H]1CCCC[C@H]1C(=O)N[C@H](CC(=O)N[C@@H](CCC(=O)O)CC(=O)O)Cc1ccccc1)NC(=O)[C@@H]1CCCC[C@H]1N | ? | - | . | . | ? | .
COc1cccc(OCc2nnc(SCC(=O)OC3CCCCC3)n2C)c1 | 15.8µM | . | - | - | ? | -
Cc1nc2ccccc2c(=O)n1/N=C/c1ccc(N(C)C)cc1 | - | - | ? | - | - | -
Cc1cc2oc(=O)cc(CN3CCN(Cc4ccc5c(c4)OCO5)CC3)c2cc1C | - | - | - | - | 2.5µM | -
Cc1ccc(-c2cc(C(F)F)n3ncc(C(=O)N4CCN5CCCC5C4)c3n2)cc1 (stereo not given) | 20µM | - | - | - | ? | -
CCCn1c(=O)c2ccccc2n2c(SCCOc3ccccc3F)nnc12 | ? | - | - | - | ? | -
COc1ccc(OC)c(NC(=O)CSCc2cnn(-c3ccccc3)c2-n2cccc2)c1 | 25µM | - | - | - | ? | -
COC(=O)c1cc2c(s1)-c1ccccc1OC2 | - | - | - | - | . | -
CC(=O)C(Sc1ccc2nnc(-c3ccc(C)cc3)n2n1)C(C)=O | - | - | . | . | - | -
CC(C)=NO[C@@H](C)c1cn([C@H](CO)Cc2ccccc2)nn1 | -[11.4 µM] | -[9.22 µM] | -[11.5 µM] | . | -[11.4 µM] | .
O=C(c1csnn1)N1CCC2(CC1)CN(c1ccncc1)C2 | - | - | - | -[9.22 µM] | - | -
Cc1cc2oc(=O)cc(CN3CCC(C)CC3)c2cc1Cl | 25µM | - | - | - | ? | -
CCOC(=O)c1oc2ccccc2c1CSc1nnc(-c2ccco2)o1 | ? | - | - | - | ? | -
Cc1cc(OCC(=O)NCc2nc(-c3ccccc3)no2)c(C)cc1Br | 32µM | - | - | - | ? | -
CCC(Sc1nc2ccccc2s1)C(=O)Nc1nnc(C)s1 (stereo not given) | 20µM | - | ? | - | ? | -
CCOC(=O)CSc1nc2c(sc3ccccc32)c(=O)n1CCCN1CCOCC1 | 13µM | - | - | - | ? | -
CCCn1c(=C(C#N)C#N)s/c(=C2\C=Cc3ccccc3N2CC)c1=O | - | - | - | - | ? | -
COC(=O)c1ccccc1NC(=O)c1ccc(F)cc1 | ? | . | - | - | ? | -
COc1cc(-c2nnc(SCC(=O)c3ccccc3)o2)cc(OC)c1OC | - | - | - | - | - | -
COCCn1c(=O)c(-c2ccc(F)cc2)nc2cnc(Oc3ccc(OC)cc3)nc21 | - | - | - | -[9.22 µM] | - | -
N#Cc1cccc(-c2ccc3ncnc(NCc4ccccc4)c3c2)c1 | ? | - | ? | -[9.22 µM] | ? | -
C=C[C@@]1(C)CC(=O)[C@@]2(O)[C@@]3(C)[C@H](O)CCC(C)(C)[C@@H]3[C@H](O)[C@H](OC(C)=O)[C@]2(C)O1 | 0.5µM | - | ? | - | ? | -
O=C(/C=C/c1ccc(O)cc1)c1ccc(O)cc1O | -[11.4 µM] | -[9.22 µM] | -[11.5 µM] | . | -[11.4 µM] | .
Cc1ccc(S(=O)(=O)N2CCN(C3CC(=O)N(Cc4ccccc4)C3=O)CC2)cc1C (stereo not given) | - | - | - | - | - | -
COC(=O)[C@@]1(Cc2ccc(F)cc2)[C@H]2c3cc(C(=O)N(C)C)n(Cc4cc(C)n(C)n4)c3C[C@H]2CN1C(=O)c1ccccc1 | ? | - | - | . | ? | .
CCSC1=NC(=O)/C(=C2/C=Cc3ccccc3N2CC)S1 | - | - | 25µM | - | - | -
CCOC(=O)C1CCN(C(=O)c2cnn3c(C)cc(C)nc23)CC1 | - | - | - | - | - | -
